Tau fluor counter: Counterscreen qHTS for Inhibitors of Tau Fibril Formation, Fluorescence Polarization; tau K18 P301L Alexa594 fluorescence, heparin fibrillization; Potency, µM (titrated, usually from 57.7 µM), for the others: top-dose activity change, negative = decrease; actives 0.93% (n = 280,000); AID 1463, 2008; further: nearly all actives have a fitted effect of over 55% in size
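Human K18 P301L tau (15 uM unlabeled plus 0.24 uM Alexa 594-labeled, final) in 100 mM sodium acetate pH 7 was mixed with compound and 20 uM heparin and incubated 6 hr at 37 C.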
TRb-SRC2 inh: qHTS for Inhibitors of the Interaction of Thyroid Hormone Receptor and Steroid Receptor Coregulator 2; actives 0.065% (n = 280,000); Potency, µM (highest dose often 106 µM), for the others: at the highest dose activity change, negative = inhibition, actives largely listed as inhibitors; Thyroid hormone receptor beta (Homo sapiens), P10828; AID 1469, 2008; TRbeta-SRC2 peptide binding, fluorescence polarization; receptor liganded with 1 µM T3;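 further: plate controls were bound peptide for no effect and peptide without receptor for full effect; nearly all actives have a fitted effect of over 50% in size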
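Assay buffer: 20 mM Tris-HCl, 100 mM NaCl, 10% glycerol, 1 mM EDTA, 0.01% NP-40, 1 mM DTT, 1 uM T3, 5% DMSO; TRb LBD 0.6 uM, Texas Red SRC2 20 nM; FP after 5 hr.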
Tau ThT inhib: qHTS for Inhibitors of Tau Fibril Formation, Thioflavin T Binding. Microtubule-associated protein tau (Homo sapiens), P10636. Potency, µM (highest dose often 57.4 µM), inactives show top-dose activity, negative = inhibition, usual class: inhibitors. AID 1460, 2008. actives 2.1% (n = 270,000). recombinant tau K18 P301L (four-repeat tau fragment), heparin-induced fibrillization, ThT fluorescence; further: nearly all actives have a fitted effect of over 55% in size
Target sequence (P10636 561-689 P618L limits assumed): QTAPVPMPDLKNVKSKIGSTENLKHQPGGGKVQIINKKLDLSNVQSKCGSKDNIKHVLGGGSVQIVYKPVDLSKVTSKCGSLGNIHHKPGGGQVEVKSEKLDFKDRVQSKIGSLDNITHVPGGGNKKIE
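K18 P301L tau (15 uM + 0.24 uM Alexa 594-tagged), heparin 20 uM, NaOAc pH 7, 6 h 37 C; ThT 30 uM, 1 h RT, ex 450/em 510 nm.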
Tau fibril FP: qHTS for Inhibitors of Tau Fibril Formation, Fluorescence Polarization. Microtubule-associated protein tau (Homo sapiens), P10636. K18 P301L tau heparin fibrillization, Alexa594 FP, 6 h. Potency, µM (titrated, usually from 57.7 µM), inactives show at the highest dose activity, negative = inhibition, hits mostly inhibitors. actives 0.39% (n = 280,000); further: nearly all actives have a fitted effect of over 55% in size
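K18 P301L tau (15 uM unlabeled/0.24 uM Alexa 594-labeled, final) + compound + heparin 20 uM final; 100 mM NaOAc pH 7; 6 hr 37 C; ThT 30 uM final added, 1 hr RT; FP ex 555/em 632 nm.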
RGS12 GoLoco inh: qHTS Assay for Inhibitors of RGS12 GoLoco Motif Activity (Red Fluorophore) | Guanine nucleotide-binding protein G(i) subunit alpha-1 (Homo sapiens), P63096 | Gai1:RGS12 GoLoco peptide FP, rhodamine, 10 min | Potency, µM (titrated, usually from 61.6 µM), for inactives: top-dose activity, negative = inhibition, most hits filed as inhibitors | actives 0.44% (n = 230,000); active means well fitted inhibition curve with a large enough effect, not every such curve was filed as active; inactive means no such curve, though single readings can be large or run the other way; further: nearly all actives have a fitted effect of over 30% in size
Target sequence (P63096 whole entry, looked up): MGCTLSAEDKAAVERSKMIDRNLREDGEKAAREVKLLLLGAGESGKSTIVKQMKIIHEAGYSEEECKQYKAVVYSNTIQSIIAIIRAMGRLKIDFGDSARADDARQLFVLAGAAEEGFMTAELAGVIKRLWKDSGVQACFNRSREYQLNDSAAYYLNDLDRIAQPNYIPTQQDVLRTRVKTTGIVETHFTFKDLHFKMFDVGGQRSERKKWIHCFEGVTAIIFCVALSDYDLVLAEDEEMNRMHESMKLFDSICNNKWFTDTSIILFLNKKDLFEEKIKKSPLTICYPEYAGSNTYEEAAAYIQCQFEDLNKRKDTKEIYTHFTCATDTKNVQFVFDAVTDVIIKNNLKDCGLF
TexasRed fluor: Total Fluorescence Counterscreen for Inhibitors of the Interaction of Thyroid Hormone Receptor and Steroid Receptor Coregulator 2. TRb/SRC2 Texas Red total fluorescence interference. Potency, µM (highest dose often 106 µM), without a hit: top-dose fluorescence change, negative = quenching. actives 0.29% (n = 280,000); active means well fitted curve in either direction with a large enough effect; inconclusive means small, poorly fitted or top-dose-only effect
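Human TRβ ligand-binding domain (0.6 uM) and Texas Red SRC2 peptide (20 nM) in Tris buffer with 1 uM T3 and 5% DMSO were incubated with pinned compound for 5 hr at ambient temperature. Total fluorescence was computed as S + 2P (555/632 nm).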
Starred values were filed as active, the others as inactive; ? = inconclusive; . = no result given; ! = repeats disagree; [ ] = remark or other dose. This is a sample that favours compounds with a hit; in the whole collection about 3.1% have one here. Unless noted, the call rests on the fitted dose curve; in most records, active means well fitted curve in the direction sought with a large enough effect; inconclusive means small, poorly fitted or top-dose-only effect, or another doubt; inactive means no such curve, though single readings can be large; an effect the other way counts as inactive or inconclusive. Unless noted, on the % scale 0 is the no-effect control and ±100 the full control effect; potency means the concentration at half of the fitted maximal effect.

SMILES	Tau fluor counter	TRb-SRC2 inh	Tau ThT inhib	Tau fibril FP	RGS12 GoLoco inh	TexasRed fluor
Cc1cccc(-n2c(/C=C/c3c[nH]c4ccccc34)nc3ccccc3c2=O)c1	4µM*[quencher]	7%	?	1%	.	2%
C=C1C/C(=C/C)C(=O)O[C@@H]2CCN3CC=C(COC(=O)[C@]1(C)O)[C@@H]23	-10%	0%	-9%	-4%	5%	-1%
CCCN1CCc2cc(O)cc3c2C1Cc1ccc(O)c(O)c1-3 (stereo not drawn)	16µM*[quencher]	1%	16µM*	35µM*	10%	-4%
CN(C)c1ccc(/C=C2/C(=O)NC(=O)N(Cc3ccco3)C2=O)cc1	-12%	0%	?	-18%	121%	2%
C[CH2][Hg][S]c1ccccc1C(=O)O	-14%	-10%[201 µM]	?	-8%	28µM*	-4%[201 µM]
O=C1NC(=O)c2c1c1c3ccccc3[nH]c1c1[nH]c3ccccc3c21	14µM*[quencher]	-20%	?	-9%	-28%	-16%
N#CC(C#N)=Cc1cc(O)c(O)c(O)c1	?	-4%	13µM*!	22µM*!	34%	-4%
COc1cc2c(c3oc4cccc(O)c4c(=O)c13)C1C=CO[C@@H]1O2 (stereo partly drawn)	.	-1%	.	.	.	0%
CCCOC(=O)c1cc2c(cn1)[nH]c1ccccc12	?	3%	?	-17%	5%	-2%
CC1=NCCc2c1[nH]c1cc(O)ccc21	18µM*![quencher]	6%	?	-2%	28µM*!	3%
Nc1ncnc2c1ccn2[C@@H]1O[C@H](CO)[C@@H](O)[C@H]1O	.	9%	.	.	.	2%
Cc1ccc(/C=C2\C(=O)NC(=S)N(c3ccccc3F)C2=O)s1	?	2%	18µM*	1%	318%	-3%
Clc1cccc(Cl)c1C1N2CCCN12 (stereo not drawn)	-8%	-12%	-4%	-7%	2%	-1%
O=C(OC1CCN(CCCl)CC1)C(c1ccccc1)c1ccccc1	-8%	35µM*	?	15%	9%	0%
Cc1cc(C)cc(N2C(=O)NC(=O)/C(=C\c3cccn3-c3ccc(Cl)cc3)C2=O)c1	-12%	-6%	-3%	-11%	65%	-3%
CC(C)CC(=O)NC(Oc1ccc(Cl)cc1)C(Cl)(Cl)Cl (stereo not drawn)	-20%	5%	-5%	-12%	4%	-2%
O=C1NC(=O)N(CCc2ccc(F)cc2)C(=O)/C1=C/c1ccco1	?	22%	10µM*	?	122%	12%
CN(N=O)c1ccc(O)c(O)c1	-9%	-28%	-6%	-2%	4.5µM*	?
CCC1(C)CC(C(N)=S)CCO1 (stereo not drawn)	-14%	0%	13µM*	?	-17%	-1%
CC(=O)[O][Hg][c]1ccccc1	?	-8%[201 µM]	?	?	1.6µM*!	3%[201 µM]
S=C=Nc1cccc(C2(N3CCCCC3)CCCCC2)c1	-12%	4%	-9%	0%	-5%	1%
N#C/C(=C\c1ccc(O)c(O)c1)C(N)=S	?	7%	2.2µM*	?	58%	-15%
Cc1ccc(/C=C2/C(=O)NC(=O)N(CCc3ccc(F)cc3)C2=O)o1	-5%	9%	?	-5%	284%	10%
O=C1CC(N2CC=C(c3ccc(F)cc3)CC2)C(=O)N1c1ccc(F)cc1 (stereo not drawn)	?	0%	32µM*	?	50%	1%
CC1=C(O)C(=O)[C@@H]2O[C@@H]2C1=O	?	0%	16µM*	20µM*	-12%	-5%
SMILES	Tau fluor counter	TRb-SRC2 inh	Tau ThT inhib	Tau fibril FP	RGS12 GoLoco inh	TexasRed fluor
O=C(O)c1cccc(Cl)c1	.	1%	.	.	-4%	0%
O=C(O)CCn1cc(C=C2C(=O)NC(=S)NC2=O)c(-c2ccccc2)n1	5%	7%	7%	7%	28µM*	-1%
O=C(O)c1cc(O)c(O)c(O)c1	4µM*[quencher]	6%	1.3µM*	2µM*	-9%	-2%
C(=NCCN1CCOCC1)=NC1CCCCC1	.	.	.	.	-3%[14.2 µM]	.
O=C1NC(=O)C(=Cc2ccc(N3CCN(C(=O)c4ccccc4)CC3)c([N+](=O)[O-])c2)C(=O)N1	-15%	-7%	11µM*	-13%	-25%	-3%
CC(C)C[C@H]1C(=O)N2CCCC2[C@]2(O)O[C@](NC(=O)[C@@H]3C=C4c5cccc6[nH]cc(c56)CC4N(C)C3)(C(C)C)C(=O)N12 (stereo partly drawn)	?	-9%	13µM*	?	60%	28%
Cc1ccc(N2C(=O)NC(=O)/C(=C\c3ccc(N4CCOCC4)cc3)C2=O)cc1	-13%	2%	?	-11%	55%	5%
CN1CCC(OC(=O)Cc2ccccc2)CC1	-6%	-2%	-4%	-4%	2%	1%
Cc1cc(Cl)ccc1OC(C)C(=O)O (stereo not drawn)	5%	7%	7%	1%	4%	-1%
C[N+](C)(C)CCOC(=O)C(O)(c1ccccc1)c1ccccc1	.	7%	.	.	.	-1%
CCCC(C)(COC(N)=O)COC(=O)NC1CC1 (stereo not drawn)	.	3%	.	.	.	1%
